These sequences were tested on PXR homodimer (NR concentration 270 nM) (assay: PBM binding z-score (relative to random genomic background probes); higher = stronger binding; sequences stand for … in GC…GCGATTGACAGCGTAGAATGAAGG).
How it was run: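 Antibodies against each partner of ligand-free nuclear receptor dimers (one per run) detected binding on custom Agilent 4×180K protein-binding microarrays after 1 h incubation. The double-stranded probes had 34-nt variable regions carrying direct-repeat seeds, single-nucleotide variants, half-site ablations and random human genomic background sequences. Binding z-scores, from regression-normalized fluorescence, use the random background probes as reference.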
Work on GGAACGAGGGCAAAGCTGATAGCATCTGTCGACG yielded a PBM binding z-score of -0.0388. Sequence CCTAGCAGGACAATCTGGGTCACTCAAGGCTTGA has a PBM binding z-score of -0.664. Sequence CGAACGAGGGCATGAGTCGATAGCAAATGCCGAT has a PBM binding z-score of -0.737. Sequence TAGCCTAGGTCATGCGGGCCAGTAAAGTGTCGGC has a PBM binding z-score of -0.33. For CGTTACGGGTCACTGACAGGTTATAGCATTTGGA, the PBM binding z-score was -0.254. Work on AGAATCAGGTTACCAAAGATCAGGGAAACGCTTG yielded a PBM binding z-score of -0.0157. With CCTACTGGGCCAAAAAGGTCATCGATGCCGATAA the PBM binding z-score was 1.58. In the case of ATATGTACGTTAAGGGTCATTCAGGTTGGTTCGC, the PBM binding z-score is reported as 2.21. For TCTCGGAGGATACGAAGGTCAGAGCTTTCCAGAG, the PBM binding z-score was -0.447. TCATATAGGTAAAGGTGAAAGTGGAACGATATGA showed a PBM binding z-score of 0.224. CCTGCTAGGTCAATGGCCAGCTAAAGCAGCTCGC gave a PBM binding z-score of -0.775. For TCGGACAGGTGAAGGTAACTCAGGTACGCAGTCG, the PBM binding z-score was 0.228. TCATATAGGTAAAACGTGAAAGTCGGTGTGGTAA gave a PBM binding z-score of 0.241. GCAGACAGGTGAAACGCAGGTAACTCACGGTGGC showed a PBM binding z-score of -0.98. CGTCCAAGGTCAGAGAGGTCAGGGAATGCCGAGT showed a PBM binding z-score of 10.6. GCTCGGAGGACAAGCTCAGAGCTTTGTCCGTAGA gave a PBM binding z-score of -0.896. TGTAGTTGGTCACGGAGGTCACACACGACGGGTA was tested, and the PBM binding z-score was 0.948. Work on CAAACTAGGTCAAGAGGTCACAGTCCGCTTCCCG yielded a PBM binding z-score of 1.56. CAAACTAGGTCAAGAGGTCGAAGTCCGCTTCCCG gave a PBM binding z-score of 0.441. GCCTACGGGTCAAAGGTTATAGCATGAATAGAAT gave a PBM binding z-score of 0.219. TAGCCTAGGTCATGGGCCAGCATACCACGCGAAC was tested, and the PBM binding z-score was -0.554. For CGAACTGGGTCATCCAGGACAGTGAATACATTGA, the PBM binding z-score was 0.0976. In the case of CCAGACAGGTGAAAGATAACTCAGTCTGGTACGC, the PBM binding z-score is reported as 0.127. For CCTACTGGGCCATCAGGTCATTGTTATCAACGTT, the PBM binding z-score was 0.409. For CGAACTAGGACAAGGACAGTGAATCTCCGCACGC, the PBM binding z-score was -0.177. With CAGCCTAGGTCACGGCCAGTATAGGAGGAACGTT the PBM binding z-score was -0.132. TCATATAGGTAAATGCTAGGTGAAAGCCCGATCT showed a PBM binding z-score of -0.0207. With GCTCGGACGACAAGGTCAGAGCTTTGTCCGTAGA the PBM binding z-score was -0.194. CAAGCTAGGTCACGAAAGGTCAAAGTCGAATGAC was tested, and the PBM binding z-score was 3.04. TAGGCTAGGTCATGGGCCAGTATACCACGCGAAC showed a PBM binding z-score of -0.616. GCAGACAGGTGAAACGCAGGTAAATCAGGGTGGC showed a PBM binding z-score of -0.443. CCTTACGGGTCAAGGTTATTGCACGGGTGGTACG gave a PBM binding z-score of 0.512. ACTGACAGGTGATGAAGGTAACTCAGGCTATCAT was tested, and the PBM binding z-score was -0.233. With CAAACTAGGTCATCGGAAGGTCAAAGTCCGCATG the PBM binding z-score was 1.97. With CAAACTAGGTAACGAAAGGTCAAAGTCGAATGAC the PBM binding z-score was 1.94. In the case of TCTCGGAGGACCCGAAGGTCAGAGCTTTCCAGAG, the PBM binding z-score is reported as -0.264. AACACAGGGTCATCGTAGGCCAGAGTACGCACAG gave a PBM binding z-score of 0.707. AGAATGAGGTTATTAAGATCCGGGAATTGCGGTC showed a PBM binding z-score of 0.153. TCATATAGGTAAATGCTAGATGAAAGTCCGATCT showed a PBM binding z-score of 0.0659. Sequence CCTGCTAGGTCATGGTAAGCTAATCTACAGTATG has a PBM binding z-score of -0.26.

Reference: the supplement of paper PMC6555819
